{"source": "paper PMC9911399", "about": "“Two distinct binding modes provide the RNA-binding protein RbFox with extraordinary sequence specificity”", "binders": {"B1": {"name": "GGGCCAA (DNA:RNA)", "RNA": "GGGAGACCGGAAUUCAGAUUGUCCGGGCCAAUUAAAUCCCGUCGUAGCCACCA", "DNA 1": "CAATCTGAATTCCGGTCTCCC", "DNA 2": "TGGTGGCTACGACGGGATT"}, "B2": {"name": "UUCGUCU (DNA:RNA)", "RNA": "GGGAGACCGGAAUUCAGAUUGUCCUUCGUCUUUAAAUCCCGUCGUAGCCACCA", "DNA 1": "CAATCTGAATTCCGGTCTCCC", "DNA 2": "TGGTGGCTACGACGGGATT"}, "B3": {"name": "GGACUAG (DNA:RNA)", "RNA": "B1 RNA with G27A, C29U, A31G", "DNA 1": "CAATCTGAATTCCGGTCTCCC", "DNA 2": "TGGTGGCTACGACGGGATT"}, "B4": {"name": "ACCCGUU (DNA:RNA)", "RNA": "B2 RNA with U25A, U26C, G28C, U29G, C30U", "DNA 1": "CAATCTGAATTCCGGTCTCCC", "DNA 2": "TGGTGGCTACGACGGGATT"}, "B5": {"name": "AUGGCUC (DNA:RNA)", "RNA": "B1 RNA with G25A, G26U, C28G, A30U, A31C", "DNA 1": "CAATCTGAATTCCGGTCTCCC", "DNA 2": "TGGTGGCTACGACGGGATT"}, "B6": {"name": "UAUUUAA (DNA:RNA)", "RNA": "B1 RNA with G25U, G26A, G27U, C28U, C29U", "DNA 1": "CAATCTGAATTCCGGTCTCCC", "DNA 2": "TGGTGGCTACGACGGGATT"}, "B7": {"name": "AGCAGCG (DNA:RNA)", "RNA": "B2 RNA with U25A, U26G, G28A, U29G, U31G", "DNA 1": "CAATCTGAATTCCGGTCTCCC", "DNA 2": "TGGTGGCTACGACGGGATT"}, "B8": {"name": "GAAUGGC (DNA:RNA)", "RNA": "B1 RNA with G26A, G27A, C28U, C29G, A30G, A31C", "DNA 1": "CAATCTGAATTCCGGTCTCCC", "DNA 2": "TGGTGGCTACGACGGGATT"}, "B9": {"name": "GGAUGGU (DNA:RNA)", "RNA": "B1 RNA with G27A, C28U, C29G, A30G, A31U", "DNA 1": "CAATCTGAATTCCGGTCTCCC", "DNA 2": "TGGTGGCTACGACGGGATT"}, "B10": {"name": "GAUUGGC (DNA:RNA)", "RNA": "B1 RNA with G26A, G27U, C28U, C29G, A30G, A31C", "DNA 1": "CAATCTGAATTCCGGTCTCCC", "DNA 2": "TGGTGGCTACGACGGGATT"}, "B11": {"name": "GAAUGGU (DNA:RNA)", "RNA": "B1 RNA with G26A, G27A, C28U, C29G, A30G, A31U", "DNA 1": "CAATCTGAATTCCGGTCTCCC", "DNA 2": "TGGTGGCTACGACGGGATT"}, "B12": {"name": "CGAUGGC (DNA:RNA)", "RNA": "B1 RNA with G25C, G27A, C28U, C29G, A30G, A31C", "DNA 1": "CAATCTGAATTCCGGTCTCCC", "DNA 2": "TGGTGGCTACGACGGGATT"}, "B13": {"name": "GAUGGUU (DNA:RNA)", "RNA": "B2 RNA with U25G, U26A, C27U, U29G, C30U", "DNA 1": "CAATCTGAATTCCGGTCTCCC", "DNA 2": "TGGTGGCTACGACGGGATT"}}, "note": "Residue numbers refer to the chain shown, from its start. Over roughly 16,000 sequences, “ka relative to ugcaugu” has its median near 0.096; the highest 2% begin near 0.35. What follows is part of a selection rich in the highest values, with near analogues and random picks from the rest.", "data": [{"target": "T1, RBFOX1 RRM RbFoxmut (Fox-RRM*) (Homo sapiens, UniProt Q9NWB1 109-208, R118D;E147R;N151S;E152T)", "T1 sequence": "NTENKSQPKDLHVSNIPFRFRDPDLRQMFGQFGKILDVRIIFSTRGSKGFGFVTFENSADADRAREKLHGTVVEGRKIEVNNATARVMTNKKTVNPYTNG", "assay": "EMSA; HiTS-Eq, 1 nM pool, 10 min; buffer printed only for the single-RNA assays: 10 mM Tris pH 7.5, 150 mM NaCl, 3.4 mM EDTA, 0.001% NP-40, 30 C", "conditions": "tags: His6 N-terminal (pET28a); label: 5' 32P", "method_in_brief": "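These values rest on relative association constants, computed from read-count changes of each RNA species versus the control reaction and normalised to the cognate motif. Reads came from free RNA recovered by 8% native PAGE after purified RbFox RRM (wild type or mutant) at increasing concentrations was equilibrated for 10 min in 50 µL with 1 nM of a 5′-radiolabelled pool with 7 randomized nucleotides and DNA-annealed flanks.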", "values": [{"binder": "B1", "binding signal": "0.0698 KA relative to UGCAUGU"}, {"binder": "B2", "binding signal": "0.0697 KA relative to UGCAUGU"}, {"binder": "B3", "binding signal": "0.0756 KA relative to UGCAUGU"}, {"binder": "B4", "binding signal": "0.0752 KA relative to UGCAUGU"}, {"binder": "B5", "binding signal": "0.111 KA relative to UGCAUGU"}, {"binder": "B6", "binding signal": "0.0892 KA relative to UGCAUGU"}, {"binder": "B7", "binding signal": "0.113 KA relative to UGCAUGU"}, {"binder": "B8", "binding signal": "0.592 KA relative to UGCAUGU"}, {"binder": "B9", "binding signal": "0.201 KA relative to UGCAUGU"}, {"binder": "B10", "binding signal": "0.145 KA relative to UGCAUGU"}, {"binder": "B11", "binding signal": "0.748 KA relative to UGCAUGU"}, {"binder": "B12", "binding signal": "0.101 KA relative to UGCAUGU"}, {"binder": "B13", "binding signal": "0.0937 KA relative to UGCAUGU"}]}]}
